# Screening data deposited in PubChem by National Center for Advancing Translational Sciences (NCATS).
# FUS suppressor = FUS proteinopathy suppression in yeast; S. cerevisiae FUS-expressing, growth rescue, OD600, 24 h; Potency, µM (highest dose often 76.6 µM), most hits filed as activators; 390,000 tested, 0.24% active; AID 1347120;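 further: plate controls were DMSO vehicle for no effect and reference control for full effect; nearly all actives have a fitted effect of over 55% in size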
#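 Yeast expressing FUS under galactose induction, OD 0.005 in 2% galactose medium; compounds in a dilution series, 24 h at 30C. Growth rescue by absorbance at 600 nm; CP55940 positive control, DMSO negative.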
# TDP43 rescue = rescues yeast growth from TDP-43 toxicity; TDP-43 expressing yeast growth rescue, BacTiter-Glo, 24 h; Potency, µM (highest dose often 46.1 µM), for the others: at the highest dose growth rescue (activation), most hits filed as activators; AID 652104; 410,000 tested, 1.8% active; further: % of control where 0% means no effect; nearly all actives have a fitted effect of over 50% in size
#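 Yeast cells expressing TDP-43 under galactose induction are exposed to compounds for 24 hr at 30 deg C. BacTiter-Glo luminescence measures growth, so protective compounds score as activators.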
# Abeta yeast res = compounds reversing amyloid beta toxicity in yeast; Potency, µM (top dose mostly 46.1 µM), most hits filed as activators; 410,000 tested, 0.063% active; yeast expressing A-beta42, growth rescue, OD600, 48 h; response scale: 0% DMSO, 100% iron-clioquinol control; further: nearly all actives have a fitted effect of over 55% in size
#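 Yeast A-beta toxicity model in growth medium with pinned compounds, 48 h at 30 C; growth read as absorbance at 600 nm. Normalized to FeCl3/clioquinol equimolar mix (positive) and DMSO (negative).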
# BCR signal inh = chronic active BCR signaling inhibition | 340,000 tested, 0.05% active | AID 493014 | ABC-DLBCL IkBa-CBG/CBR reporter, luminescence ratio, 4 h | Potency, µM (series often up to 46.1 µM), inactives show top-dose activity change, negative = inhibition, most hits filed as inhibitors; active means well fitted inhibition curve with a large enough effect in the signal ratio, with a control signal flat, not every such curve was filed as active; inconclusive means small, poorly fitted or top-dose-only effect, or effect the other way, or a change in a side signal; the % refers to the signal ratio;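 further: plate controls were basal doxycycline-induced cells for no effect and cells given 10 µM MG132 for full effect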
#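 TMD8 human ABC-DLBCL cells with doxycycline-inducible IκBα–green luciferase fusion and unfused red luciferase, in 0.5% FBS medium; compounds up to 46 uM, 4 h at 37C. Green/red luminescence ratio, filter-overlap corrected, fitted to concentration-response curves.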
# aSyn yeast inh = rescues yeast growth from alpha-synuclein toxicity; Yeast expressing alpha-synuclein, growth rescue, BacTiter-Glo, 24 h; Potency, µM (top dose mostly 46.1 µM), inactives show at the highest dose growth rescue (activation), actives largely listed as activators; 370,000 tested, 0.14% active; AID 652106; further: % of control where 0% means no effect; nearly all actives have a fitted effect of over 65% in size
#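 Galactose-induced alpha-syn yeast (OD600=0.02, raffinose-pregrown) + pinned cpd, 24 hr, 30 deg C; growth by BacTiter-Glo luminescence. Growth restoration scores as activation.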
# uPA surface inh = cell surface uPA generation inhibition; Potency, µM (top dose mostly 38.3 µM), without a hit: at the top dose activity change, negative = inhibition, most hits filed as inhibitors; 330,000 tested, 0.31% active; AID 540303; cell surface uPA generation assay, qHTS; active means well fitted inhibition curve with a large enough effect; inconclusive means small, poorly fitted or top-dose-only effect; inactive means no such curve, though single readings can be large or run the other way; tested in mouse RAW 264.7 cells; further: on the % scale 0 is the no-effect control and ±100 the full control effect; nearly all actives have a fitted effect of over 55% in size
# The depositor's hits bear a star; i = inactive; ? = inconclusive; · = not tested or not shown; [ ] = remark or other dose. An excerpt weighted towards active compounds, which were near 2.3% of everything screened. Unless noted, the call rests on the fitted dose curve; in most records, active means well fitted curve in the direction sought with a large enough effect; inconclusive means small, poorly fitted or top-dose-only effect, or another doubt; inactive means no such curve, though single readings can be large; an effect the other way counts as inactive or inconclusive. Potency means the concentration at half of the fitted maximal effect.
SMILES,FUS suppressor,TDP43 rescue,Abeta yeast res,BCR signal inh,aSyn yeast inh,uPA surface inh
COc1cccc(OC)c1C(=O)NC(C)c1ccccc1 (stereo unspecified),i,-0.2%,i,-0.4%,1.7%,3.3%
O=C1CCCCCN1Sc1ccccc1,i,15.8µM*,?,?,-19.3%,-10.7%
Cc1cccc(NC(=O)c2ccccc2OCC(=O)c2ccc(F)cc2)c1,·,-15.5%,i,?,7.8%,1.4%
CC1=C([N+](=O)[O-])C(c2ccccc2)NC(=O)N1 (stereo unspecified),i,20.1%,i,7.4%,-8.5%,-1.5%
CCn1c(SCC(=O)Nc2nccc(C)n2)nc2ccccc21,i,12.0%,i,?,2.3%,3.1%
Cc1nc2oc3ccccc3c(=O)c2cc1C(=O)O,i,-19.7%,i,21.9%,0.2%,2.1%
CCOc1cccc(/C=C/c2ccc3cccc(O)c3n2)c1O,i,11.2µM*,i,?,-3.0%,-11.5%
O=C(O)Cn1cc(C(=O)c2cccs2)c2ccccc21,i,-15.6%,i,-1.2%,6.6%,·
CCOc1ccc(-c2cc(C(=O)NCCCN3CCN(CC)CC3)c3ccccc3n2)cc1,i,-19.8%,i,-12.3%,3.3%,·
O=C(NCCc1ccccc1)c1nn(-c2ccccc2Cl)nc1CO,i,35.5µM*,i,·,·,·
Cc1nc(S(=O)(=O)c2ccc(Cl)cc2Cl)nc2c1CCC2,i,-1.4%,i,-0.1%,1.8%,0.8%
CCCN(Cc1ccccc1)C(=S)Nc1ccc(F)cc1,i,17.8µM*,i,0.8%,-3.0%,-2.4%
CC1CC2(C)CC(C)C1(COC(=O)Nc1ccccc1)CO2 (stereo unspecified),i,35.5µM*,i,-0.9%,0.6%,0.0%
CSc1ccc(CNC(=O)C2CCN(c3nnc(-n4cccc4CNc4ccc(C)cc4)s3)CC2)cc1,35.5µM*,-4.7%,i,·,·,·
CNC(=O)c1[nH]cnc1C(=O)Nc1ccc(OC)cc1,i,23.6%,i,-6.3%,-0.3%,-28.2%
CCOc1ccc(C(=O)N2CCC(c3noc(-c4ccc(S(=O)(=O)N5CCCC5)cc4)n3)CC2)cc1,15.8µM*,0.9%,i,·,·,·
Cc1ccc(C(=O)c2cn(Cc3cccc(F)c3)c3nc(C)ccc3c2=O)cc1,i,14.1µM*,i,·,·,·
COc1cc(NC(=O)n2ncc3cc(Cl)ccc32)cc(OC)c1,i,14.9%,i,-0.9%,4.0%,-13.9%
O=C(CCl)Nc1cccc(S(=O)(=O)NC2=NCCCCC2)c1,i,15.8%,i,?,-16.1%,2.51µM*
CCn1c2ccccc2c2cc(/C(C)=N/O)ccc21,·,35.5µM*,i,-1.7%,?,5.1%
CC(C)C[C@H](NC(=O)c1nc[nH]c1C(=O)N[C@@H](CCCCNC(=O)OC(C)(C)C)C(=O)OC(C)(C)C)C(=O)OC(C)(C)C,?,27.4%,i,-0.2%,0.9%,?
CC(C)(C)Cc1c(-c2cccc(Cl)c2)nc2ccc(Cl)cn12,i,0.0%,i,·,-14.1%,·
Oc1ccc(/C=C/c2cc(O)cc(O)c2)cc1,i,5.6%,i,?,-15.4%,6.31µM*
CCC/C=C/c1ccc(CN2C(C(C)C)C(=O)N(Cc3cn(CC4CCCCC4)nn3)CCS2(=O)=O)cc1 (stereo unspecified),?,0.0%,i,·,?,·
N/C(Cc1ccc([N+](=O)[O-])cc1)=N\OC(=O)c1cccc(Br)c1,i,-93.3%,i,-0.5%,-72.6%,9.4%
CCCNC(=O)c1cc(C2CCCCN2C(=O)CCc2ccccc2)on1 (stereo unspecified),i,21.0%,i,·,3.2%,·
COCCNC(=S)N/N=C(\C)c1cc2ccccc2o1,i,?,i,?,-7.0%,5.7%
